{
  "source": "PubChem BioAssay (NCATS)",
  "note": "The source made the active and inactive calls. Calls follow the shape of the dose curve; as a rule, active = well fitted activation curve with a large enough effect; inconclusive = small, poorly fitted or top-dose-only effect; inactive = flat fitted curve, though single readings scatter. Potency is read from the fitted curve at half-maximal effect.",
  "data": [
    {"test": "Cellular Toxicity (caspase-3) HepG2 (AID 654);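 as to caspase-3 activation: cells exposed to compound for 16 hours before reading; 0% = DMSO alone and 100% = caspase signal from 100 µM tamoxifen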", "details": "HepG2 caspase-3 activation, luminescence; series mostly up to 92.2 µM; caspase-3 activation: at the top concentration", "text": "NIH Chemical Genomics Center [NCGC]\nNIH Molecular Libraries Screening Centers Network [MLSCN]\nNational Institutes of Environmental Health Sciences [NIEHS]\nNational Toxicology Program [NTP]\nWe have developed a 1536-well cell-based assay for quantitative high throughput screening (qHTS) against a number of cell lines to determine in vitro caspase 3/7 of small molecules. This particular assay uses the HepG2 cell line which is derived from human hepatocellular carcinoma.\nNCGC Assay Protocol Summary:\nThe Caspase-Glo 3/7 assay (Promega) is a homogeneous method to measure caspase-3 and caspase-7 activities in cultured cells. The quantitation of caspase 3/7 activity is based on the cleavage of a peptide-aminoluciferin substrate. After caspase cleaves the substrate the free aminoluciferin is liberated and serves as the substrate of luciferase, which generates the light. The luminescent signal is proportional to amount of caspase 3/7 activity present.\nUsing the Caspase-Glo 3/7 assay, the amount of caspase 3/7 activity was measured in the HepG2 cell line with complete culture medium following compound treatment for 16 hours. The assay was performed in opaque white 1536-well plates. In the screen, tamoxifen and doxorubicin were used as positive controls. Library compounds were measured for their ability to cause the activation of caspase 3/7 in the cell line, as reflected by an increase in luminescence signal, in a concentration-dependent manner. Data were normalized to the controls for basal activity (DMSO only) and 100% stimulation (100 uM tamoxifen). AC50 values were determined from concentration-response data modeled with the standard Hill equation.\nqHTS protocol for caspase 3/7 assay in HepG2 cells\n[Step] [Parameter] [Value] [Description]\n1. Reagent; 5 uL; 1500 HepG2 cells/well\n2. Time; 5 hr; 37 °C incubation\n4. Controls; 23 nL; Tamoxifen 0.23 uM to 100 uM & Doxorubicin 7.0 pM to 100 uM\n5. Time; 16 hr; 37 °C incubation\n6. Reagent; 5 uL; Caspase-Glo 3/7 reagent\n7. Time; 20 min; Room Temperature\n8. Detection; Luminescence; Viewlux plate reader\nKeywords: caspase 3/7, apoptosis, HepG2 cell line, luminescence, NTPHTS, NTPHTS_NCGC, NIEHS, EPA, DSSTox, MLSMR, MLSCN, NIH Roadmap, qHTS, NCGC", "values": [
      {"smiles": "C[C@]12C[C@H](O)[C@H]3[C@@H](CCC4=CC(=O)CC[C@@]43C)[C@@H]1CC[C@@H]2C(=O)CO", "caspase-3 activation": "-0.909% (inactive)"},
      {"smiles": "Cc1c(O)cccc1C(=O)N[C@@H](CSc1ccccc1)[C@H](O)CN1C[C@H]2CCCC[C@H]2C[C@H]1C(=O)NC(C)(C)C", "Potency": "63.1 µM (active)"},
      {"smiles": "NC(=O)c1ncn([C@@H]2O[C@H](CO)[C@@H](O)[C@H]2O)n1", "caspase-3 activation": "0.105% (inactive)"},
      {"smiles": "NCCNCCNCCNCCN", "caspase-3 activation": "0.204% (inactive)"},
      {"smiles": "NC(=O)N/N=C/c1ccc([N+](=O)[O-])o1", "caspase-3 activation": "0.544% (inactive)"},
      {"smiles": "CC1(C)[C@@H]2CC[C@@]1(C)C(=O)C2", "caspase-3 activation": "0.116% (inactive)"},
      {"smiles": "Oc1cccc(O)c1", "caspase-3 activation": "0.259% (inactive)"},
      {"smiles": "[Cl][In]([Cl])[Cl]", "caspase-3 activation": "-0.0899% (inactive)"},
      {"smiles": "Cc1cc(CC(=O)O)n(C)c1C(=O)c1ccc(Cl)cc1", "caspase-3 activation": "0.335% (inactive)"},
      {"smiles": "Cc1cc2nc3c(=O)[nH]c(=O)nc-3n(C[C@H](O)[C@H](O)[C@H](O)CO)c2cc1C", "caspase-3 activation": "0.544% (inactive)"},
      {"smiles": "O=C1c2c(O)cccc2Cc2cccc(O)c21", "caspase-3 activation": "0.149% (inactive)"},
      {"smiles": "CC12CCC(CC1)C(C)(C)O2", "caspase-3 activation": "0.204% (inactive)"},
      {"smiles": "CCCCCCCCCCCCOS(=O)(=O)O", "Potency": "inactive"},
      {"smiles": "NCCNCCNCCN", "caspase-3 activation": "-0.0259% (inactive)"},
      {"smiles": "CN(C)CCC=C1c2ccccc2CCc2ccccc21", "caspase-3 activation": "13.5% (inactive)"},
      {"smiles": "Nc1ccc(S(=O)(=O)Nc2nccs2)cc1", "caspase-3 activation": "1.19% (inactive)"},
      {"smiles": "COc1ccccc1O", "Potency": "inactive"},
      {"smiles": "CCCCOC(=O)c1ccc(O)cc1", "caspase-3 activation": "-0.0452% (inactive)"},
      {"smiles": "COC(=O)C1=C(C)NC(C)=C(C(=O)OC)C1c1ccccc1[N+](=O)[O-]", "caspase-3 activation": "-0.11% (inactive)"},
      {"smiles": "O=C1O[C@H]([C@@H](O)CO)C(O)=C1O", "caspase-3 activation": "0.131% (inactive)"}
    ]}
  ]
}
